The values that follow come from PubChem BioAssay (NCATS).

A short description of assay [1]: UWB1.289 Cancer Cell Toxicity qHTS against the NCATS CANVASS Library (AID 1347347). Also: nearly all actives have a fitted effect of over 60% in size. Also: potency is read from the fitted curve at half-maximal effect. An outline of the steps:
(§1)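 Step one: seed 1000 cells per well. Step two: incubate 4 h. Step three: add test compounds in 11 concentrations. Step four: culture 72 h, then add CellTiter-Glo and record luminescence after 15min.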

Assay [2] in a line: SW1088 Cancer Cell Toxicity qHTS against the NCATS CANVASS Library (AID 1347350). Also: nearly all actives have a fitted effect of over 75% in size. Put shortly: as §1
(qHTS replaces the single test concentration by a dilution series.)

Assay [3] is described as follows: UWB1.289-WTBRCA1 Cancer Cell Toxicity qHTS against the NCATS CANVASS Library (AID 1347354). Put shortly:
(§2)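 Luminescent ATP read-out (CellTiter-Glo, 15min at room temperature) measures survival after cells face an 11-point compound series for 72 hours at 37 degrees C/5% CO2.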

Assay [4] deals with NAD(P)H diaphorase (Clostridium kluyveri). The experiment in a line: Diaphorse counterscreen qHTS: Assay Interference Panel against the NCATS CANVASS Library (AID 1347362). An outline of the steps:
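Clostridium kluyveri diaphorase in PBS + 0.01% Tween-20 preincubated 15 min with compounds. Resazurin and NADH then added for 5 min at room temperature in the dark; resorufin fluorescence read (ex 525, em 598).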

The nature of assay [5]: KB-8-5-11 Cancer Cell Toxicity qHTS against the NCATS CANVASS Library (AID 1347364). Also: nearly all actives have a fitted effect of over 75% in size. Also: potency is read from the fitted curve at half-maximal effect. An outline of the steps:
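Plate 500 KB-8-5-11 cells per well in DMEM + 10% FBS, add compounds by pin transfer, incubate 72 hr at 37C. Add CellTiter-Glo, wait 10 minutes at room temperature, read luminescence.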

The nature of assay [6]: KB-3-1 Cancer Cell Toxicity qHTS against the NCATS CANVASS Library (AID 1347366). Also: nearly all actives have a fitted effect of over 75% in size. Also: potency is read from the fitted curve at half-maximal effect. Put shortly: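 KB-3-1 cells (500 cells/well) in DMEM + 10% FBS were treated with compounds for 72 hr at 37C, 5% CO2. Viability was read as CellTiter-Glo luminescence after 10 minutes at room temperature.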
A short description of assay [7]: qHTS for Hypoxia signaling pathway (HIF-1) antagonists against the NCATS CANVASS Library (AID 1347374). Also: nearly all actives have a fitted effect of over 60% in size. Also: potency is read from the fitted curve at half-maximal effect. Put shortly: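 HRE-bla ME-180 cells in medium with 0.5% dialyzed FBS received compounds (11-point series) plus CoCl2 (60 uM addition stock) for 17 hrs at 37C. Beta-lactamase activity read with CCF4 (405 nm ex, 460/530 nm em); CellTiter-Glo viability measured in same wells.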

Assay [8] in a line: qHTS for Hypoxia signaling pathway (HIF-1) agonists against the NCATS CANVASS Library (AID 1347375). Put shortly:
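ME-180 HRE-bla reporter cells; 2,000/well, 0.5% dialyzed FBS; cpd added after 5 h, 17 h 37C/5% CO2; CCF4-AM 2 h RT; FRET 460/530 nm; CellTiter-Glo viability same wells, 30 min.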

Assay [9] can be described thus: DH5-alpha competent E. coli microbial cell viability qHTS against the NCATS CANVASS Library (AID 1347377). The settings on record: outcome: dose series up to 46.1 µM unless noted. An outline of the steps: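 qHTS, 11-pt; E. coli DH5-alpha, 0.2 OD; o/n 37C/5% CO2; BacTiter-Glo, 20 min RT; luminescence.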
The nature of assay [10]: qHTS for H2AX Agonists against the NCATS CANVASS Library (AID 1347378). Put shortly:
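CHO-K1 cells were plated overnight at 37C, then exposed to compounds (concentration series, 0.76% DMSO final) for 3 hr at 37C. Lysates received Eu-cryptate anti-pH2AX (S139) and d2 anti-H2AX antibodies; after 24 hr at room temperature, TR-FRET 665/620 nm ratio was read.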

Assay [11] can be described thus: qHTS for Activators of p53 Stress Response Pathway screened against the NCATS CANVASS Library (AID 1347388). Put shortly: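 p53RE-bla HCT-116 cells (4000/well) were pre-incubated for 5 h, then treated with compound (11 points) for 16 h at 37C. After 2 h with CCF4, the 460/530 nm ratio gave reporter activation; CellTiter-Glo measured viability.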
Assay [12] can be described thus: Secretion counterscreen for inhibitors of the SERCaMP assay screened against the NCATS CANVASS Library (AID 1347390).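 Also: light from luciferase secreted into medium read as a measure of general secretion.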 Also: potency is read from the fitted curve at half-maximal effect. Put shortly: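 SH-SY5Y cells expressing constitutively secreted GLuc, 1000 cells/well, attached 4 h at 37C, then exposed to compounds (0.001 - 77 uM, 11-pnt series) for 20 h. Coelenterazine added; luminescence read to flag secretory-pathway interferers.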
A general note: The purpose of a counterscreen is to sort out artefacts and off-target activity.

Assay [13] can be described thus: qHTS for activators of dead-cell proteases activity screened against the NCATS CANVASS Library (AID 1347392).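 Also: luminescence from protease leaking out of membrane-damaged cells cleaving impermeant substrate; rising signal means more cytotoxicity.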 Put shortly: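 HepG2 cells, 2000/well, attached 18 h at 37C, then exposed to compounds (11-point qHTS) for 5 h. Dead-cell protease release read as luminescence from cell-impermeant AAF-aminoluciferin substrate after 15 min at room temperature.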
The nature of assay [14]: qHTS for inhibitors of ER calcium dysfunction: SERCaMP assay screened against the NCATS CANVASS Library (AID 1347393). Also: nearly all actives have a fitted effect of over 40% in size. Also: potency is read from the fitted curve at half-maximal effect. Put shortly:
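SH-SY5Y GLuc-SERCaMP, 1000 cells/well, 4 h attach; cpd 16 h, 37C/5% CO2; thapsigargin (added as 6x 600 nM) 4 h; coelenterazine; luminescence. Reduced reporter release = ER Ca stabilization.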

Assay [15] is described as follows: qHTS for inhibitors of Wild type Zika virus screened against the NCATS CANVASS Library (AID 1347396).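 Also: ATP luminescence of surviving cells so rescue from viral cell killing; series mostly up to about 46 µM.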 An outline of the steps:
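Vero 766 cells, 1000/well, o/n attach; cpds pin-transferred (11-pt qHTS); WT Zika added; 72 h, 37C, 5% CO2; CellTiter Glo lumi. Uninfected + vehicle = 100% inhibition.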

Assay [16] is described as follows: Viability qHTS for inhibitors of the SERCaMP assay screened against the NCATS CANVASS Library (AID 1347400). Also: nearly all actives have a fitted effect of over 70% in size. Also: potency is read from the fitted curve at half-maximal effect. An outline of the steps:
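SH-SY5Y SERCaMP MJH297 cells, 1000/well; 4 h settle, 37C/5% CO2; pin-transferred cpds; 48 h; CellTiter-Glo lum. Pos ctrl bortezomib 0.0001 - 4.6 uM.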

A short description of assay [17]: Redox Reaction Profiling qHTS: Assay Interference Panel against the NCATS CANVASS Library (AID 1347401). An outline of the steps:
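Compounds in 11-point series incubated with 5 uM resazurin and 200 uM DTT in 50 mM HEPES pH 7.3, 50 mM NaCl. Resorufin fluorescence (Ex 525/Em 598) read before and after 15 min in the dark.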

The nature of assay [18]: A2780 Cisplatin Sensitive Ovarian Cancer Cell Toxicity qHTS against the NCATS CANVASS Library (AID 1347353). Also: nearly all actives have a fitted effect of over 60% in size. Also: potency is read from the fitted curve at half-maximal effect. Put shortly: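 Luminescent ATP content (ATPLite, 10 min at room temperature) served as the read-out after cells had been exposed to compounds for 72 hours at 37 °C. Dosing followed an 11-point concentration series.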
Assay [19] in a line: HEK-293 Cancer Cell Toxicity qHTS against the NCATS CANVASS Library (AID 1347355). Also: nearly all actives have a fitted effect of over 65% in size. Also: potency is read from the fitted curve at half-maximal effect. An outline of the steps: as §2
Assay [20] can be described thus: SDT Cancer Cell Toxicity qHTS against the NCATS CANVASS Library (AID 1347365). Also: nearly all actives have a fitted effect of over 60% in size. Also: potency is read from the fitted curve at half-maximal effect. An outline of the steps:
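qHTS, SDT dog glioma line, 500 cells/well; cpds 11 pts; 72 hr, 37C, 5% CO2; CellTiterGlo ATP luminescence.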

Each structure is given as a SMILES string. Inconclusive results are not listed. Values without a mark were called inactive. Activity calls are given as the source filed them. Calls follow the shape of the dose curve; as a rule, active = well fitted curve in the direction sought with a large enough effect; inconclusive = small, poorly fitted or top-dose-only effect, or another doubt; inactive = no such curve, though single readings can be large; an effect the other way counts as inactive or inconclusive.

Take `C=C1C(=O)C[C@H]2C[C@@H]1[C@]2(C)CCC=C(C)C`: the Potency result in assay [1], in [2], in assay [3], in assay [4], in assay [5] and in assay [6] was “inactive” in each case. Further, the Potency entry in assay [7], in assay [8], in [10], in [11], in assay [12] and in assay [13] was “inactive” each time. The Potency entry in [15], in assay [16] and in [17] was “inactive” throughout. In addition, the outcome in assay [9] was inactive. Also, the Potency in assay [14] is 19300 nM (active).

As for `COc1ccc2cc(NC(=O)C3=NO[C@H]4[C@H](O)C=C[C@@H](Cl)[C@@]4(O)C3)c(=O)oc2c1OC`, the Potency entry in [1], in assay [2], in assay [3], in [19], in assay [4] and in assay [5] was “inactive” throughout. The Potency entry in assay [6], in assay [7], in assay [8], in assay [10], in [11] and in assay [13] was “inactive” in each case. For the same molecule, the Potency entry in assay [15], in assay [16] and in assay [17] was “inactive” in each case. Further, the figures for the Potency in [18] and in assay [14] were 9350 nM (active) and 15300 nM (active), respectively. In addition, the result in assay [9] was inactive.

With `C[C@@H](O)[C@H]1OC(=O)C=C2[C@]3(C)[C@H]4[C@H](OC(=O)[C@@]4(C)[C@@H](O)[C@H]4O[C@H]43)[C@H]3O[C@@]231`, the Potency in [1] was 2650 nM (active); in assay [18], 833 nM (active); in [19], 1480 nM (active); in assay [5], 1480 nM (active); in assay [20], 1180 nM (active); in assay [6], 1480 nM (active). Also, the Potency was 1490 nM (active) in assay [7], 3840 nM (active) in assay [12] and 7600 nM (active) in [16]. In addition, the Potency entry in assay [4], in assay [8], in [13], in assay [14] and in [17] was “inactive” in each case. The call in [9] was inactive.

For the molecule `C=C1C[C@@]23C=CC(=O)[C@@](C)(CCC(=O)Nc4c(O)ccc(C(=O)O)c4O)C2C[C@@H]1CC3` (stereo partly drawn), the Potency entry in assay [1], in assay [2], in [18], in assay [3], in assay [19] and in [4] was “inactive” throughout. The Potency result in assay [5], in [20], in assay [6], in assay [8], in assay [10] and in assay [11] was “inactive” each time. For the same molecule, the Potency entry in assay [12], in assay [13], in [14], in assay [15], in assay [16] and in assay [17] was “inactive” in each case.

With `C/C1=C\CC(=O)/C=C/C=C\c2csc(n2)[C@@H](C)NC(=O)C[C@@](S)([C@@H](C)C(=O)O)CC1`, the Potency result in [1], in assay [2], in assay [18], in assay [3], in assay [19] and in [5] was “inactive” each time. For the same molecule, the Potency result in [20], in [6], in assay [8], in [11], in assay [12] and in assay [13] was “inactive” throughout. Also, the Potency entry in [15] and in assay [16] was “inactive” each time. In addition, the outcome in assay [9] was inactive.

Regarding `O=Cc1ccc2n1C[C@@]1(C[C@H](O)[C@@H](CO)O1)OC2`, the Potency result in assay [1], in assay [2], in assay [18], in [3], in assay [19] and in assay [4] was “inactive” in each case. The Potency result in assay [5], in [20], in assay [6], in assay [7], in [8] and in assay [10] was “inactive” in each case. Also, the Potency result in assay [11], in assay [12], in assay [13], in assay [14], in assay [15] and in [16] was “inactive” in each case. Besides, the Potency entry in assay [17] was “inactive”. Further, the call in assay [9] was inactive.
